Source: PubChem BioAssay
Shown are actives, neighbours in structure and some others; about 9% of the full set was active somewhere.
IMPase Li cell: qHTS Assay for Identifying the Cell-Membrane Permeable IMPase Inhibitors: Potentiation with Lithium | 210,000 tested, 0.35% active | Potency, µM (titrated, usually from 59.4 µM), hits mostly inhibitors | AID 1457, 2008 | CHO-M1 cells, IP1 TR-FRET (IP-One), carbachol + lithium; active = well fitted curve in the direction sought with a large enough effect; inconclusive = small, poorly fitted or top-dose-only effect, or another doubt; inactive = no such curve, though single readings can be large; an effect the other way counts as inactive or inconclusive;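 note: IP1 builds up when IMPase is blocked and the TR-FRET signal falls; nearly all actives have a fitted effect of over 50% in size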
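Readout is a homogeneous TR-FRET IP1 immunoassay (Ex 320, Em 665 and 620), where raised cytosolic IP1 lowers signal. Cells were CHO-M1 treated 30 min at 37C with test compounds plus a little lithium; AC50 values came from Hill-equation fitting.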
Luc counter: Counterscreen for Luciferase (Kinase-Glo TM) Inhibition | Luciferin 4-monooxygenase (Photuris pensylvanica), Q27757 | Kinase-Glo luciferase, ATP luminescence, 8 min | Potency, µM (series often up to 38.3 µM), actives largely listed as inhibitors | 200,000 tested, 0.28% active | AID 1379, 2008; active = well fitted curve in the direction sought with a large enough effect; inconclusive = small, poorly fitted or top-dose-only effect, or another doubt; inactive = no such curve, though single readings can be large; an effect the other way counts as inactive or inconclusive; note: nearly all actives have a fitted effect of over 60% in size
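Compound is pinned into ATP-containing buffer (10 uM ATP, imidazole pH 7.2, 7 mM MgCl2). Kinase-Glo luciferase reagent is then added. Light output is recorded following an 8-min room-temperature incubation.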
Lamin A splicing: qHTS Assay for Modulators of Lamin A Splicing; HeLa LMNA splicing GFP/RFP minigene ratio, 48 h; 200,000 tested, 0.01% active; AID 1487, 2009; Potency, µM (series often up to 46.1 µM), most hits filed as inhibitors; active = well fitted inhibition curve with a large enough effect in the signal ratio, with a control signal flat, not every such curve was filed as active; inconclusive = small, poorly fitted or top-dose-only effect, or effect the other way, or a change in a side signal; the % refers to the signal ratio
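S3 HeLa stable clones carrying a lamin A-EGFP splicing minigene plus DsRed2 were seeded at 600 cells/well in Opti-MEM with 2% FBS, pin-dosed and incubated 48 h at 37°C. Acumen cytometry (488 nm) gave the GFP/RFP total-intensity ratio.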
ALDH1A1 block: qHTS Assay for Inhibitors of Aldehyde Dehydrogenase 1 (ALDH1A1) | AID 1030, 2008 | 220,000 tested, 7.3% active | Potency, µM (titrated, usually from 75.3 µM), most hits filed as inhibitors | Purified ALDH1A1, NADH fluorescence, propionaldehyde substrate
Target sequence (P00352 whole entry, looked up): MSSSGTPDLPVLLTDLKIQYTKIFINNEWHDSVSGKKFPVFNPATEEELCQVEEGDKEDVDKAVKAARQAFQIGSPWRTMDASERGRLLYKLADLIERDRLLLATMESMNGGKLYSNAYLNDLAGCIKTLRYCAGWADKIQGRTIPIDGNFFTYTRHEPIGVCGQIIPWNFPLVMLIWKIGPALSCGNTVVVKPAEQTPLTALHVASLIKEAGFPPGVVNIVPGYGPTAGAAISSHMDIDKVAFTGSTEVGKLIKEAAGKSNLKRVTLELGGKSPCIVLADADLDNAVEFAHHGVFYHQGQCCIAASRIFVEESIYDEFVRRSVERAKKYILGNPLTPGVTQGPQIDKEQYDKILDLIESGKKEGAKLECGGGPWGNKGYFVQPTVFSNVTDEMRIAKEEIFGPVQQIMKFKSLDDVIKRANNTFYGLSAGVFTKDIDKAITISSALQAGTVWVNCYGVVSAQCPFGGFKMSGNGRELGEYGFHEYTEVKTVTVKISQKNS
HPGD inh: qHTS Assay for Inhibitors of HPGD (15-Hydroxyprostaglandin Dehydrogenase). 15-hydroxyprostaglandin dehydrogenase [NAD(+)] (Homo sapiens), P15428. purified HPGD, NADH fluorescence kinetic, PGE2 substrate. Potency, µM, hits mostly inhibitors. 150,000 tested, 4.3% active. AID 894, 2007
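20 nM HPGD preincubated 15 min at room temperature with compound in 50 mM Tris-HCl pH 8, 0.01% Tween 20. Started with 1 mM NAD+ and 30 uM prostaglandin E2; NADH fluorescence (360/450 nm) read 5 times over 30-s intervals, last minus first.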
Numbers stand for hits; [ ] = dose if it differs, or a comment. Unless noted, calls come from the whole dose curve; as a rule, active = well fitted inhibition curve with a large enough effect (not every such curve was filed as active); inconclusive = small, poorly fitted or top-dose-only effect, or another doubt; inactive = no such curve, though single readings can be large or run the other way.

For CCc1ccccc1NC(=O)CSC1=C(C#N)C(c2ccc3c(c2)OCO3)C2=C(CCCC2=O)N1 (stereo not drawn) the results were IMPase Li cell inactive, Luc counter inactive, Lamin A splicing inactive, ALDH1A1 block 25µM and HPGD inh inactive.
For O=c1ccc2c(OCCCCc3ccccc3)c3ccoc3cc2o1 the results were IMPase Li cell inactive, Luc counter inactive, Lamin A splicing inconclusive, ALDH1A1 block inconclusive and HPGD inh inactive.
Screening CSc1ccc(Cl)c(C(=O)OCC(=O)NCc2ccco2)c1 returned IMPase Li cell inactive, Luc counter inactive, Lamin A splicing inactive, ALDH1A1 block inconclusive and HPGD inh inconclusive.
`CCN1CCC(O)([C@H](C(=O)O)c2ccccc2)CC1` gave IMPase Li cell inactive, Luc counter inactive[7.66 µM], ALDH1A1 block inactive[13.5 µM] and HPGD inh inactive.
CC(C)(C)n1ncc2c(=O)n(CC(=O)Nc3ccc(Cl)cc3)cnc21 was read as IMPase Li cell inactive, Luc counter inactive, Lamin A splicing inconclusive, ALDH1A1 block inactive and HPGD inh inactive.
For CN=c1scc(-c2ccccc2F)n1/N=C/c1ccc[nH]1 the results were IMPase Li cell inactive, Luc counter 11µM, Lamin A splicing inactive and ALDH1A1 block inactive.
CCN(C(=O)CSc1nc2ccccc2n1CC(=O)N(C)C1CCCCC1)c1ccccc1 was read as Lamin A splicing inactive.
Screening CCCCC(=O)Nc1sc(C(=O)N(CC)CC)c(C)c1C(=O)OC returned IMPase Li cell inactive, Luc counter inactive, Lamin A splicing inactive, ALDH1A1 block 8.9µM and HPGD inh 2.5µM.
For Cc1cnc(CNc2ncncc2-c2cccnc2)cn1 the results were IMPase Li cell inactive, Lamin A splicing inactive and ALDH1A1 block inactive.
Screening COC(=O)/C(=C/c1c[nH]c2ccccc12)[N+](=O)[O-] returned Lamin A splicing inactive and ALDH1A1 block inconclusive.
`COCCNCC#CCOc1ccc(OC)cc1` gave IMPase Li cell inactive, Luc counter inactive, Lamin A splicing inactive, ALDH1A1 block inconclusive and HPGD inh inactive.
`Cc1ccccc1-n1nnnc1Sc1nnnn1-c1ccccc1` gave IMPase Li cell inactive, Luc counter inactive, Lamin A splicing inconclusive, ALDH1A1 block 25µM and HPGD inh inactive.
`Cc1cc(=O)oc(C)c1C(=O)OCC(=O)c1ccccc1` gave IMPase Li cell inactive, Luc counter inactive, Lamin A splicing inactive, ALDH1A1 block 16µM and HPGD inh inconclusive.
`NC(N)=Nc1nc(C2COc3ccccc3O2)cs1` (stereo not drawn) gave IMPase Li cell inactive, Luc counter inactive, Lamin A splicing inconclusive, ALDH1A1 block inactive and HPGD inh inactive.
`CC(Oc1ccccc1)C(=O)Nc1nc2ccc(S(N)(=O)=O)cc2s1` (stereo not drawn) gave Lamin A splicing inactive.
For CN1CCN(c2ncc3c(n2)CCN(Cc2ccc(Br)s2)C3)CC1 the results were Lamin A splicing inactive.
Screening CCOC(=O)CSC1=NC(=O)CS1 returned IMPase Li cell inactive, Luc counter inactive, Lamin A splicing inconclusive, ALDH1A1 block 31.6µM and HPGD inh 14.1µM.
Screening CCc1ccc(NC(=O)c2cnc(N3CCN(c4ccccn4)CC3)c3ccccc23)cc1 returned IMPase Li cell inactive, Luc counter inactive and ALDH1A1 block inconclusive.
Screening Cc1ccc2[nH]c(=O)c(CN(CC3CCCO3)S(=O)(=O)c3cccc4nsnc34)cc2c1 (stereo not drawn) returned IMPase Li cell inactive, Luc counter inactive, Lamin A splicing inactive, ALDH1A1 block 20µM and HPGD inh inactive.
`O=C(Oc1ccc(Cl)cc1)c1ccc(N2CCOCC2)c([N+](=O)[O-])c1` gave IMPase Li cell inactive, Luc counter inactive, Lamin A splicing inactive, ALDH1A1 block inconclusive and HPGD inh inactive.
For Cc1ccc(CSCC(Nc2ccc(C(=O)O)cc2[N+](=O)[O-])C(=O)O)cc1 (stereo not drawn) the results were IMPase Li cell inactive, Luc counter inactive, Lamin A splicing inactive, ALDH1A1 block inconclusive and HPGD inh inactive.
Clc1ccc(SCc2nc3ccccc3[nH]2)cc1 was read as IMPase Li cell inactive, Luc counter inactive, Lamin A splicing inactive, ALDH1A1 block inactive and HPGD inh inactive.
For Cc1ccc(SCC(=O)Nc2ccc(S(=O)(=O)Nc3nccs3)cc2)cc1 the results were IMPase Li cell inactive, Luc counter inactive, Lamin A splicing inactive, ALDH1A1 block inconclusive and HPGD inh inactive.
For CCOC(=O)/C(C#N)=C/c1cc(C)n(-c2ccccc2)c1C the results were IMPase Li cell inactive, Luc counter inactive, Lamin A splicing inactive, ALDH1A1 block 11µM and HPGD inh inactive.
Screening COC(=O)Cc1[nH]nc2c1C1(C(=O)N(Cc3ccccc3)c3ccccc31)C(C#N)=C(N)O2 (stereo not drawn) returned IMPase Li cell inactive, Luc counter inactive, Lamin A splicing inactive, ALDH1A1 block 20µM and HPGD inh inactive.
For O=C(/C=C/Nc1ccc(Br)cc1F)c1ccccc1 the results were IMPase Li cell inactive, Luc counter 10µM, Lamin A splicing inconclusive, ALDH1A1 block inconclusive and HPGD inh inactive.
COc1ccc(N(C)C(=O)c2cc3c(Cl)nc4ccccc4c3s2)cc1 was read as IMPase Li cell inactive, Luc counter inactive, Lamin A splicing inconclusive, ALDH1A1 block inactive and HPGD inh 16µM.
`COc1ccc(C2C(C#N)=C(N)OC(C(C)(C)C)=C2C#N)cc1OC` (stereo not drawn) gave IMPase Li cell inactive, Luc counter inactive, Lamin A splicing inactive, ALDH1A1 block inconclusive and HPGD inh inconclusive.
For CC1=CN2C(=N)/C(=C/c3ccc([N+](=O)[O-])o3)C(=O)N=C2S1 the results were IMPase Li cell inactive, Luc counter inactive, Lamin A splicing inconclusive, ALDH1A1 block 3.5µM and HPGD inh inactive.
For Cc1cnc(C(=O)Nc2ccc(F)cc2)cn1 the results were IMPase Li cell inactive, Luc counter inconclusive, Lamin A splicing inactive, ALDH1A1 block 32µM and HPGD inh inactive.
CCN1CCN(c2ccc(NC(=O)CCc3c(C)nc4c(-c5ccc(F)cc5)c(C)nn4c3C)cc2)CC1 was read as IMPase Li cell inactive, Luc counter inactive, Lamin A splicing inconclusive and ALDH1A1 block inactive.
Screening CCCc1nnc(SCc2ccc(OCC)cc2)n1N returned IMPase Li cell inactive, Luc counter inactive, Lamin A splicing inactive, ALDH1A1 block inactive and HPGD inh 28µM.
